CtBP-E1A inh: qHTS Assay for Inhibitors of the CtBP/E1A Interaction; CtBP / adenovirus E1A interaction (AlphaScreen); hit rate 0.49% among 340,000; AID 651724, 2012; activity change, % (no concentration beside the values); AlphaScreen GST-E1A/His-CtBP binding, 1536-well; hits give low values; in the data active = activity change below about -65%; inconclusive = mostly about -30% to -63%
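Protein mix (5X: 125 nM each GST-E1A, His-CtBP) was incubated with pinned compound 2 h at 37 deg C in dark, in 50 mM Tris pH 8.0 buffer with 300 mM NaCl. Glutathione donor and nickel acceptor beads followed; AlphaScreen signal read after 1 h.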
RORgamma inh: qHTS for inhibitors of ROR gamma transcriptional activity | Drosophila S2 Gal4-RORgamma UAS-luciferase reporter, 20 h | Nuclear receptor ROR-gamma (Mus musculus), P51450 | hit rate 5.4% among 310,000 | AID 2551, 2010 | Potency, µM (highest dose often 53.6 µM), most hits filed as inhibitors; also: nearly all actives have a fitted effect of over 60% in size
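Luminescence from a UAS-regulated Photinus luciferase reporter in stably transfected Drosophila Schneider cells is measured; decreased signal marks ROR gamma inhibition. Fusion expression is induced by 700 uM copper sulfate for 20 hr.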
PKM2 activator: qHTS Assay for Activators of Human Muscle isoform 2 Pyruvate Kinase | Potency, µM (highest dose often 57.5 µM), usual class: activators | purified PKM2, Kinase-Glo ATP luminescence, activation; response scale: 0% is enzyme alone, no compound | AID 1631, 2009 | hit rate 0.34% among 260,000; also: nearly all actives have a fitted effect of over 55% in size
Target sequence (P14618 whole entry, looked up, canonical isoform): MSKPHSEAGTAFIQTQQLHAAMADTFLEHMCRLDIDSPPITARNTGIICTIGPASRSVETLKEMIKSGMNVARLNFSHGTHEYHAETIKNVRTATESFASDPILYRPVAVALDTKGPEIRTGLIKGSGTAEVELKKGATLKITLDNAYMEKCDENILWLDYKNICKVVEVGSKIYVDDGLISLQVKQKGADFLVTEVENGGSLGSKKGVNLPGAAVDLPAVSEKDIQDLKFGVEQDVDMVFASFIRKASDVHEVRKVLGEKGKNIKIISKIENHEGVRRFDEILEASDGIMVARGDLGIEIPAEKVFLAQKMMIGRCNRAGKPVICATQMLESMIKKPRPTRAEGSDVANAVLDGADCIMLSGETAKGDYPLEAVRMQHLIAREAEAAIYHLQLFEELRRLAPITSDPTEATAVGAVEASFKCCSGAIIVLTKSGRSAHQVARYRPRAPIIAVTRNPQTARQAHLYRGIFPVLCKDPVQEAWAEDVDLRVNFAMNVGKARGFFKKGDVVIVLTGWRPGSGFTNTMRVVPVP
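ATP formation by purified human PK-M2, quantified via coupled luciferase luminescence after 1 h at room temperature with 0.1 mM ADP and 0.5 mM PEP final.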
Six1-Eya2 inh: qHTS Assay for Inhibitors of the Six1/Eya2 Interaction; AlphaScreen GST-Six1/His-Eya2 binding, biochemical; hits give low values; Homeobox protein SIX1 (Homo sapiens) + Protein phosphatase EYA2 (Homo sapiens), …; activity change, % (no concentration beside the values); hit rate 0.56% among 360,000; AID 651725, 2012; in the data active = activity change below about -65%; inconclusive = mostly about -30% to -63%
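AlphaScreen luminescence read after one hour at 37 °C in darkness. Pin-transferred compounds met GST-Six1 and His-Eya2 protein (5X stock 250 nM/500 nM) plus glutathione donor and Ni-chelate acceptor beads (5X, 50 ug/mL).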
Gal4-VP16 FLuc: VP16 counterscreen qHTS for inhibitors of ROR gamma transcriptional activity; Drosophila S2 Gal4-VP16 UAS-luciferase, luminescence, 20 h; Potency, µM (titrated, usually from 53.6 µM), most hits filed as inhibitors; hit rate 3.5% among 310,000;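 also: Gal4-VP16 expression switched on by copper sulfate through the metallothionein promoter; nearly all actives have a fitted effect of over 50% in size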
A number is an active result; [ ] = another dose, or the depositor's remark. Most compounds without a hit are left out; they make up all but 5.6% or so of the library. Unless noted, calls follow the shape of the dose curve; as a rule, active = well fitted curve in the direction sought with a large enough effect; inconclusive = small, poorly fitted or top-dose-only effect, or another doubt; inactive = no such curve, though single readings can be large; an effect the other way counts as inactive or inconclusive.

How did CCCC(=O)NC(c1ccc2c(c1)OCO2)c1cc(Cl)c2cccnc2c1O (stereo not drawn) do in these assays?
CtBP-E1A inh: -78; RORgamma inh: 1.4µM; PKM2 activator: inactive; Six1-Eya2 inh: -77; Gal4-VP16 FLuc: 1.3µM

What do the screens show for `CCOC(=O)c1nc(S(C)(=O)=O)ncc1Cl`?
CtBP-E1A inh: inactive; RORgamma inh: 4µM; PKM2 activator: inactive; Six1-Eya2 inh: inactive; Gal4-VP16 FLuc: 5µM

Results for O=S1(=O)C2CC3C=CC2(O3)C(O)C(Cc2ccccc2)N1Cc1cccc(F)c1 (stereo not drawn) ?
RORgamma inh: inactive; Gal4-VP16 FLuc: inactive

Results for CC1(C)CC(NC(=S)NCc2ccc3c(c2)OCO3)CC(C)(C)N1 ?
RORgamma inh: inactive; PKM2 activator: inactive; Gal4-VP16 FLuc: inactive

Results for FC(F)(F)c1ccc(-c2nc3ccccc3s2)cc1 ?
CtBP-E1A inh: inactive; Six1-Eya2 inh: inactive

How did CN(C)/C=N/c1nc2ccc3c(c2s1)CCCC3 do in these assays?
CtBP-E1A inh: inactive; RORgamma inh: 10µM; PKM2 activator: inactive; Six1-Eya2 inh: inactive; Gal4-VP16 FLuc: inactive

What do the screens show for `O=C(c1ccccc1)c1c2c(cc3sc4ccccc4[n+]13)-c1cccc3cccc-2c13`?
CtBP-E1A inh: inactive; RORgamma inh: inconclusive; PKM2 activator: inactive; Six1-Eya2 inh: inactive; Gal4-VP16 FLuc: 10µM

How did S=c1[nH]c(-c2ccccc2)cn1/N=C/c1ccc(Br)cc1 do in these assays?
CtBP-E1A inh: inactive; RORgamma inh: 0.4µM; PKM2 activator: inactive; Six1-Eya2 inh: inactive; Gal4-VP16 FLuc: 7.1µM

What do the screens show for `COc1ccc(N2CCC(CNC(=O)Nc3ccc(C)c(C)c3)C2)cc1` (stereo not drawn)?
CtBP-E1A inh: inactive; RORgamma inh: inactive; PKM2 activator: inactive; Six1-Eya2 inh: inconclusive; Gal4-VP16 FLuc: inactive

What do the screens show for `C=CCn1c(=O)/c(=C/c2ccsc2)s/c1=C(\C#N)C(=O)NCCN1CCOCC1`?
CtBP-E1A inh: inactive; Six1-Eya2 inh: inactive

How did COc1ccc(/C(C)=N/NC(=S)NCCc2ccccc2)c(O)c1 do in these assays?
CtBP-E1A inh: inconclusive; RORgamma inh: 5.01µM; Six1-Eya2 inh: inconclusive; Gal4-VP16 FLuc: 7.08µM

What do the screens show for `O=C(COc1ccc(F)cc1Br)N1CCc2ccccc21`?
CtBP-E1A inh: inactive; RORgamma inh: inactive[0.365 µM]; PKM2 activator: inactive; Six1-Eya2 inh: inactive

Results for Cc1ccc2nc(C(C)O)[nH]c2c1 (stereo not drawn) ?
CtBP-E1A inh: inactive; RORgamma inh: inactive; PKM2 activator: inactive; Six1-Eya2 inh: inactive; Gal4-VP16 FLuc: inactive

How did CCOC(=O)CNC(=O)C(Cc1ccccc1)NS(=O)(=O)c1ccc2c(c1)CCC(=O)N2 (stereo not drawn) do in these assays?
CtBP-E1A inh: inactive; Six1-Eya2 inh: inactive

How did O=C(c1ccncc1)N1CCC2(CCCN(c3ccncc3)C2)CC1 do in these assays?
RORgamma inh: inactive; Gal4-VP16 FLuc: inactive

Results for COc1ccc2c(CCNC(=O)c3ccc([N+](=O)[O-])cc3)c[nH]c2c1 ?
CtBP-E1A inh: inactive; RORgamma inh: inactive; PKM2 activator: inactive; Six1-Eya2 inh: inactive; Gal4-VP16 FLuc: inactive[10 µM]

How did O=C(CNC(=S)N(Cc1ccccc1)Cc1ccccc1F)NCCc1ccc(Cl)cc1 do in these assays?
CtBP-E1A inh: inactive; RORgamma inh: inconclusive; PKM2 activator: inactive; Six1-Eya2 inh: inactive; Gal4-VP16 FLuc: inactive

How did Cc1cccc(NC(=S)N(CCN(C)C)C(C)c2cccnc2)c1 (stereo not drawn) do in these assays?
CtBP-E1A inh: inactive; RORgamma inh: inactive; PKM2 activator: inactive; Six1-Eya2 inh: inactive; Gal4-VP16 FLuc: inactive[10 µM]

What do the screens show for `O=[N+]([O-])c1ccc(O)c(-c2cc(C(F)(F)F)nc(-c3ccccc3)n2)c1`?
RORgamma inh: 1.1µM; Six1-Eya2 inh: inactive; Gal4-VP16 FLuc: 2.8µM

How did Cn1nnnc1SC1CC(=O)N(c2ccccc2)C1=O (stereo not drawn) do in these assays?
CtBP-E1A inh: inactive; RORgamma inh: 7.9µM; PKM2 activator: inactive; Six1-Eya2 inh: inactive; Gal4-VP16 FLuc: inconclusive

Results for COc1cccc2oc(SC)cc(=O)c12 ?
RORgamma inh: 32µM; Gal4-VP16 FLuc: inconclusive

Results for O=C(Cc1ccccc1[N+](=O)[O-])OCc1cccc([N+](=O)[O-])c1 ?
RORgamma inh: inactive; Gal4-VP16 FLuc: inactive

What do the screens show for `O=C(Nc1ccc(Cc2ccncc2)cc1)c1ccc(S(=O)(=O)N2CCOCC2)cc1`?
CtBP-E1A inh: inactive; RORgamma inh: inactive; PKM2 activator: inactive; Six1-Eya2 inh: inactive; Gal4-VP16 FLuc: 7.08µM

What do the screens show for `O=C1NC[C@H](CCCCN2C[C@H](Cc3ccc(O)cc3)N(CC3CCCCC3)C(=O)C2=O)N(CCc2ccc(O)cc2)C1=O`?
CtBP-E1A inh: inactive; Six1-Eya2 inh: inactive

How did CN(C)CCCN(C(=O)c1ccc(S(=O)(=O)N2CCc3ccccc3C2)cc1)c1nc2ccc(F)cc2s1 do in these assays?
CtBP-E1A inh: inactive; RORgamma inh: inconclusive; PKM2 activator: inactive; Six1-Eya2 inh: inactive; Gal4-VP16 FLuc: 11.2µM

Results for CC1CCN(Cc2c(C(=O)N/N=C/c3cc(Br)ccc3O)nnn2-c2nonc2N)CC1 ?
CtBP-E1A inh: inactive; RORgamma inh: 3.55µM; PKM2 activator: inactive; Six1-Eya2 inh: inactive; Gal4-VP16 FLuc: 7.08µM

Results for CC(C)CC(NC(=O)c1ccc(Cl)cc1)C(=O)OCC(=O)c1ccc2c(c1)NC(=O)CO2 (stereo not drawn) ?
CtBP-E1A inh: inactive; RORgamma inh: 11µM; PKM2 activator: inactive; Six1-Eya2 inh: inactive; Gal4-VP16 FLuc: 7.1µM

What do the screens show for `O=C(Nc1ccc(F)cc1)Nc1ccccc1C(=O)NCCN1CCNC1=O`?
CtBP-E1A inh: inactive; RORgamma inh: inactive; PKM2 activator: inactive; Six1-Eya2 inh: inactive; Gal4-VP16 FLuc: inactive

How did S=c1[nH]nc(-c2ccco2)n1-c1ccccc1Cl do in these assays?
CtBP-E1A inh: inactive; RORgamma inh: 6.3µM; PKM2 activator: inactive; Six1-Eya2 inh: inactive; Gal4-VP16 FLuc: 18µM

Results for N#C/C(=C(\O)c1cc(Cl)sc1Cl)c1nc2ccccc2[nH]1 ?
CtBP-E1A inh: inactive; RORgamma inh: 2.51µM; PKM2 activator: inactive[0.46 µM]; Six1-Eya2 inh: inactive; Gal4-VP16 FLuc: inconclusive

What do the screens show for `NC(=S)N/N=C/c1ccc2cccc(OCc3ccccc3)c2n1`?
CtBP-E1A inh: inactive; RORgamma inh: 7.1µM; Six1-Eya2 inh: inactive; Gal4-VP16 FLuc: inconclusive

Results for CCCCn1c(NCc2ccc(N(C)C)cc2)nc2ccccc21 ?
CtBP-E1A inh: inactive; RORgamma inh: inactive; PKM2 activator: inactive; Six1-Eya2 inh: inconclusive; Gal4-VP16 FLuc: 12.6µM

How did O=C1CSC(=Nc2cccc(Cl)c2Cl)N1 do in these assays?
CtBP-E1A inh: inactive; RORgamma inh: inactive; PKM2 activator: inactive; Six1-Eya2 inh: inactive; Gal4-VP16 FLuc: inactive

How did O=C(NC(=S)NCc1cccnc1)c1cc2ccccc2o1 do in these assays?
CtBP-E1A inh: inactive; RORgamma inh: 12.6µM; PKM2 activator: inactive; Six1-Eya2 inh: inactive; Gal4-VP16 FLuc: inactive

Results for COc1cc(OC)cc(C(=O)OCC(=O)NC2CCCCCCC2)c1 ?
CtBP-E1A inh: inactive; Six1-Eya2 inh: inactive
